From PubChem BioAssay (NCI)
About 83,000 compounds went through this panel and 20% of them were active in at least one assay; those are over-represented in the sample as a whole.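 In brief: 96-well plates, 48 h treatment, single concentration, percent growth endpoint.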 A number with no mark means an inactive call. The source made the active and inactive calls. How the source made its calls: active means growth percent below 10; inactive means the rest.

How the values were obtained:
Experiment in all cases: NCI-60 one-dose screen, 48 h (100 = growth as untreated, 0 = no growth, -100 = all killed)
Settings in all cases: 10 µM unless noted
[1] = system: SK-MEL-2 melanoma
[2] = system: EKVX NSCLC
[3] = system: SN12C renal
[4] = system: UO-31 renal
[5] = system: TK-10 renal
[6] = system: ACHN renal
[7] = system: CAKI-1 renal
[8] = system: A498 renal
[9] = system: CCRF-CEM leukemia
[10] = system: MOLT-4 leukemia
[11] = system: SR leukemia
[12] = system: RPMI-8226 leukemia
[13] = system: OVCAR-8 ovarian
[14] = system: OVCAR-5 ovarian
[15] = system: OVCAR-4 ovarian
[16] = system: SK-OV-3 ovarian
[17] = system: OVCAR-3 ovarian
[18] = system: HS 578T breast
[19] = system: NCI/ADR-RES ovarian
[20] = system: IGROV1 ovarian

Row | Structure (SMILES) | growth [1] | growth [2] | growth [3] | growth [4] | growth [5] | growth [6] | growth [7] | growth [8] | growth [9] | growth [10] | growth [11] | growth [12] | growth [13] | growth [14] | growth [15] | growth [16] | growth [17] | growth [18] | growth [19] | growth [20]
1 | O=C(N/N=C\c1ccccc1S(=O)(=O)O)N/N=C/c1ccccc1S(=O)(=O)O | 99.8% | 102% | 102% | 92.5% | 100% | 98.7% | 88.7% | 101% | 102% | 92.3% | 90.3% | 94.6% | 100% | 97.1% | 109% | 108% | 108% | 93.9% | 103% | 
2 | C[C@H](C(=O)N(CCc1ccc(Cl)c(Cl)c1)Cc1cncs1)[C@@H]1CC[C@H](C[C@H](C)n2cc(CN3CCC(c4ccc(Cl)cc4)CC3)nn2)O1 | 106% | 95.4% | 97.5% | 82.2% | 104% | 102% | 87.9% | 108% | 94.3% | -70% (active) | -44.7% (active) | 91.7% | 91% | 97% | 92.6% | 103% | 105% |  | 105% | 101%
3 | Cc1ccc2nc(-c3ccc(C(=O)NNC(=S)Nc4ccccc4)cc3)[nH]c2c1 | 112% | 93.2% | 93.9% | 89.8% | 151% | 99.6% | 95.3% | 46.6% | 88.8% | 83.3% | 88.6% | 85.1% | 95.7% | 98.3% | 88.2% | 98.3% | 95% | 111% | 100% | 
4 | CCOC(=O)C(=CNc1cnc(Nc2ccc(N3CCOCC3)cc2)nc1Oc1ccc(OC)cc1)C(=O)OCC | 91.8% | 87.1% | 26.6% | 11.3% | -26% (active) | 19% | 25.1% | 42.1% | 37.7% | 60.5% | 31.6% | 42.2% | 43.1% | 71.5% | -43.1% (active) | 55.5% | -9.17% (active) | 35% | 54.4% | 
5 | CC1(C)NCCC[C@]2(C)[C@H]3CC[C@H]4[C@H]5[C@H](C(=O)/C=C/c6cccnc6)CCC[C@]5(CO)CC[C@@]4(C)[C@]3(C)CC[C@@H]12 | 96.9% | 79.2% | 58.5% | 57.8% | 106% | 80.4% | 47.8% | 93.9% | 36% | 7.39% (active) | -24.6% (active) | 13.1% | 55.5% | 74.8% | 75.3% | 108% | 60.1% |  | 82.4% | 26.6%
6 | CCN1C(=O)N(CC)C2C1NN=c1s/c(=C3\C(=O)N(CCC(C)C)c4ccccc43)c(=O)n12 (stereo not given) | 60.8% | 48.2% | 25.2% | 29.5% | 79.8% | 30.7% | 29.9% | -1.36% (active) | 13.7% | 20.7% | 16.7% | 17% | 9.81% (active) | 34.1% | 45.5% | 43.7% | 3.23% (active) | 15% | 8.98% (active) | 
7 | COC(=O)c1c2c(c(C)[n+]([O-])c1C)C(=O)C(NCc1ccc(OC)cc1)=CC2=O | 62.3% | 55% | 0.985% (active) | 65.3% | 102% | 40.1% | 48.5% | 113% | 20.7% | 0.904% (active) | 9.98% (active) | 23.6% | -15.2% (active) | 53% | -39.2% (active) | 99.2% | -18.6% (active) | 84.8% | 10.1% | 
8 | C=C(C)[C@@H]1CC[C@]2(C(N)=O)CC[C@]3(C)[C@H](CC[C@@H]4[C@@]5(C)CC[C@H](OCCC#N)C(C)(C)[C@@H]5CC[C@]43C)[C@@H]12 | 92.5% | 90.4% | 78.5% | 75.8% | 117% | 74.1% | 64.5% | 116% | 78.9% | 70% | 72.7% | 73.2% | 86.9% | 76.3% | 93.2% | 79.5% | 110% | 88.3% | 89% | 
9 | COC(=O)c1nc(-c2ccccc2)oc1S(=O)(=O)NCC(c1ccc(Cl)cc1)N1CCOCC1 (stereo not given) | 80.9% | 96.7% | 81.2% | 60% | 62.3% | 64.7% | 71.2% | 90.4% | -21% (active) | 7.96% (active) | 1.88% (active) | 7.86% (active) | 65% | 77.7% | 86.2% | 97% | 35.1% |  | 97.9% | 61.1%
10 | COc1ccc(C2=CC(c3cc(OC)c(OC)c(OC)c3)n3ncnc3N2)cc1 (stereo not given) | 24% | 66.7% | 38.4% | 41.3% | 62% | 32.4% | 21.7% | -5.66% (active) | 13.8% | 17.3% | 10.3% | 24.4% | 5.91% (active) | 35% | 41.4% | -7.15% (active) | -41.4% (active) |  | 12.8% | 22.2%
11 | C=C1C(=O)O[C@H]2[C@H]1CC/C(COC(=O)/C=C\C(=O)NCc1ccc(Cn3c(=O)sn(CCCl)c3=O)cc1)=C\CC[C@@]1(C)O[C@@H]21 | 85.8% | 86.2% | 89.9% | 79.9% | 60.9% | 44.2% | 47.9% | 132% | 7.92% (active) | 35.1% | 15.5% | 74.8% | 86.9% | 91% | 96.3% | 115% | 36.2% |  | 108% | 34.8%
12 | N#C/C(=C\c1ccc([N+](=O)[O-])cc1)n1nnc2cc(F)c(F)cc21 | 95.9% | 82.1% | 4.63% (active) | -77.8% (active) | 6.11% (active) | -74.9% (active) | 6.07% (active) | 67.6% | 4.63% (active) | 3.58% (active) | -0.476% (active) | -22.4% (active) | 11.4% | 21% | 9.19% (active) | 94.2% | -40.1% (active) |  | 9.64% (active) | -10.9% (active)
13 | CO[C@H](C(=O)[C@@H](O)[C@@H](C)O)[C@@H]1Cc2cc3cc(O[C@H]4C[C@@H](O[C@H]5C[C@@H](O)[C@H](O)C(C)O5)[C@H](O)C(C)(O)O4)cc(O)c3c(O)c2C(=O)[C@H]1O[C@H]1C[C@@H](O[C@H]2C[C@@H](O[C@H]3C[C@@H](OC)[C@H](O)C(C)O3)[C@@H](O)C(C)O2)[C@H](O)C(C)O1 (stereo not given in full) | -54.9% (active) | 34.7% | 20.5% | 41.7% | 37% | 25.9% | 68.9% | -30.9% (active) | 54.5% | 37.9% | 24% | 26.7% | 24.3% | 21% | 42.2% | 17.3% | 21.7% | 26.4% | 102% | 
14 | CC1(C)N=C(N)N=C(N)N1c1cccc(CCc2ccccc2)c1 | 50.3% | 67.2% | 32.4% | 98.5% | 38.7% | 105% | 107% | 82.7% | 30.5% | 30.5% | 28.5% | 26.5% | 52.6% | 49.2% | 72.1% | 58.9% | 22.8% |  | 111% | 30.3%
15 | NS(=O)(=O)c1ccc(NC(=O)/C(=C\c2ccc(Cl)cc2Cl)NC(=O)c2ccccc2)cc1 | 95.3% | 99.6% | 94.7% | 75.8% | 104% | 98.2% | 88.6% | 95% | 105% | 92.3% | 96.6% | 92.2% | 101% | 108% | 97.7% | 96.3% | 113% |  | 98.2% | 74.9%
